From PubChem BioAssay AID1494156 (National Center for Advancing Translational Sciences (NCATS), 2020) come the findings set out here.

The test in a line: VSV-G qHTS counterscreen for inhibitors of MERS-S pseudo-typed particle cell entry. (In general: Quantitative high-throughput screening tests each substance at several concentrations.)

Records with an inconclusive call do not appear. A number with no mark means an inactive call. Activity calls are given as the source filed them. Calls come from the whole dose curve.

Regarding `CN(C)CC/C=C1\c2ccccc2Sc2ccc(Cl)cc21`, the Potency was 8.57 µM (active).

With `N=C(N)c1ccc(OCCCCCOc2ccc(C(=N)N)cc2)cc1`, the Potency was 10.8 µM (active).

As to `CC(C)(C)C(=O)OCOP(=O)(COCCn1cnc2c(N)ncnc21)OCOC(=O)C(C)(C)C`, the Potency is 0.0429 µM (active).

With `O=c1[nH]c(=O)n([C@H]2C[C@H](O)[C@@H](CO)O2)cc1C(F)(F)F`, the Potency was 2.41 µM (active).

For the molecule `CC(CN(C)C)CN1c2ccccc2CCc2ccccc21` (stereo not drawn), the Potency entry was “inactive”.

`C/C=C(/C)C(=O)O[C@H]1C(C)=CC23C(=O)C(C=C(CO)[C@@H](O)[C@]12O)[C@H]1[C@@H](C[C@H]3C)C1(C)C` (stereo partly drawn): the Potency entry is “inactive”.

On to `COc1cccc2c1C(=O)c1c(O)c3c(c(O)c1C2=O)C[C@@](O)(C(=O)CO)C[C@@H]3O[C@H]1C[C@H](N)[C@@H](O)[C@H](C)O1`, for which the Potency is 2.41 µM (active).

Consider `O=c1ccc2ccccc2o1`, for which the Potency entry is “inactive”.

`CC(=O)N1CCN(c2ccc(OC[C@H]3CO[C@](Cn4ccnc4)(c4ccc(Cl)cc4Cl)O3)cc2)CC1`: the Potency was 7.64 µM (active).

As to `NCCNc1ccc(NCCN)c2c1C(=O)c1ccncc1C2=O`, the Potency is 21.5 µM (active).

`COc1cccc2c1C(=O)c1c(O)c3c(c(O)c1C2=O)C[C@@](O)(C(=O)CO)CC3OC1CC(N2CCOC(OC)C2)C(O)C(C)O1` (stereo partly drawn): the Potency is 0.152 µM (active).

As for `COc1c(OCCCN2CCOCC2)ccc2c3n(c(=NC(=O)c4cnc(N)nc4)nc12)CCN3`, the activity, negative = inhibition was -8.49% [at 11.2 µM].

Consider `CCc1c2c(nc3ccc(OC(=O)N4CCC(N5CCCCC5)CC4)cc13)-c1cc3c(c(=O)n1C2)COC(=O)[C@]3(O)CC`, for which the Potency was 10.8 µM (active).
